Results: PubChem BioAssay AID686978 (National Center for Advancing Translational Sciences (NCATS), 2013)
Hit rate of the full screen: of about 420,000 compounds, about 64,000 (15%) were called active. Not shown: some 27% with an inconclusive outcome. Calls follow the shape of the dose curve; as a rule, active = well fitted inhibition curve with a large enough effect; inconclusive = small, poorly fitted or top-dose-only effect; inactive = flat fitted curve, though single readings scatter. A selection follows.

Experiment: qHTS for Inhibitors of human tyrosyl-DNA phosphodiesterase 1 (TDP1): qHTS in cells in absence of CPT; also: nearly all actives have a fitted effect of over 55% in size
Conditions: DT40 Tdp1-/- hTDP1 cells, no CPT, ATP luminescence, 48 h; activity change, negative = growth inhibition: at 46.2 µM (top of the series)
Procedure, shortened: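 Camptothecin absent (DMSO only). Human TDP1-complemented DT40 knockout cells, 400 cells/well, 37 °C for minimum 48 hr; ATP measured via CellTiter-Glo, 30 min dark incubation, luminescence.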
% is scaled to controls: 0 for no effect and ±100 for the full control effect; potency is read from the fitted curve at half-maximal effect.

SMILES	activity change, negative = growth inhibition	Potency
Cc1ccc2oc(C(=O)Nc3ccc(S(=O)(=O)N4CCCCCC4)cc3)cc(=O)c2c1	-20% (inactive)	–
CN(C)c1ccc(-c2nnc(-c3cccnc3)o2)cc1	-15.1% (inactive)	–
OCC[C@H]1C[C@H](O)[C@@H](O)[C@]2(CCCCO2)O1	-6.13% (inactive)	–
CCOc1ccc(S(=O)(=O)N2CCCCCC2)c2ccccc12	-29.8% (inactive)	–
COc1cc(CN2CCC(n3nccc3NC(=O)CCCc3ccccc3)CC2)ccc1O	1.27% (inactive)	–
Cc1ccc(C)c2c1cc(C)c1nnc(SCC(=O)Nc3cccc(C(=O)O)c3)n12	16% (inactive)	–
Cc1ccn2c(Nc3ccc4c(c3)OCCO4)c(-c3ccc(C)s3)nc2c1	-9.21% (inactive)	–
CC(C)(C)NC(=O)C(c1ccncc1)N(C(=O)CNC(=O)c1ccco1)c1ccc2c(c1)OCO2 (configuration not stated)	1.09% (inactive)	–
O=C(Cn1c(=S)nc2ccccn21)N1CCc2ccccc2C1	-9.89% (inactive)	–
CCOc1cccc(CC(=O)N2CCc3c([nH]c4ccccc34)C2c2ccc(F)cc2)c1OCC (configuration not stated)	–	25.9 µM (active)
Cc1cccc(C(=O)Nc2ccccc2-c2nnn(CC(=O)Nc3ccc4c(c3)OCCO4)n2)c1	-29.8% (inactive)	–
CC(C)c1ccc(/C=C/C(=O)NCCCN2CCOCC2)cc1	–	20.6 µM (active)
CCC(CC)c1nnc(NS(=O)(=O)Cc2ccccc2)s1	-0.792% (inactive)	–
CCc1ccc(-c2nn(-c3ccccc3C)cc2C(=O)N2CCN(C3CCS(=O)(=O)C3)CC2)cc1 (configuration not stated)	4.44% (inactive)	–
Cc1cc(=O)cc(C)n1-c1ccc(Cl)c(Cl)c1	2.04% (inactive)	–
O=C1NC(=O)C2C1C(c1ccc([N+](=O)[O-])cc1)=NN2Cc1ccccc1 (configuration not stated)	7.2% (inactive)	–
Cc1nn(CC(=O)N2CCN(c3cccc(C(F)(F)F)c3)CC2)c(=O)c2cc3sccc3n12	-19.1% (inactive)	–
Cc1ccc(C(=O)Nc2c(-c3ccccc3)[nH][nH]c2=O)cc1	15% (inactive)	–
Oc1ccccc1C=NC1CCCCC1N=Cc1ccccc1O (configuration not stated)	7.72% (inactive)	–
O=C(CSc1nccn1-c1ccc(F)cc1)Nc1cccc2ccccc12	–	14.6 µM (active)
O=C(NC1CCCC1)C(c1ccc(Cl)cc1)N(C(=O)c1csnn1)C1CC1 (configuration not stated)	-8.07% (inactive)	–
Cc1ccc(C(=O)N(CN2CCCC2=O)c2ccc(F)cc2)cc1	-5.03% (inactive)	–

SMILES	activity change, negative = growth inhibition	Potency
COc1cccc(C(=O)N/N=C(\C)c2cccc(NC(=O)c3ccc(F)cc3)c2)c1OC	–	23.1 µM (active)
Cc1ccc(S(=O)(=O)/N=C(/NC(=S)Nc2c(C)n(C)n(-c3ccccc3)c2=O)c2ccccc2)cc1	14.8% (inactive)	–
CCN1CCN(C(=O)N[C@@H](C(=O)N[C@@H]2C(=O)N3[C@@H]2SC(C)(C)[C@H]3C(=O)O)c2ccccc2)C(=O)C1=O	-0.422% (inactive)	–
O=C(O)c1ccccc1C(=O)Nc1ccccc1[N+](=O)[O-]	-0.699% (inactive)	–
COc1cc(/C=C2\SC(=S)N(Nc3ncc(C(F)(F)F)cc3Cl)C2=O)cc(OC)c1OC	-14.7% (inactive)	–
Cc1ccsc1C(=O)OCC(=O)NCCc1ccccc1	1.34% (inactive)	–
COC(=O)c1ccc(S(=O)(=O)N2CCC(c3nc4ccccc4o3)CC2)cc1	-27.1% (inactive)	–
O=C(CNC(=O)OCc1ccccc1)Oc1cc2oc(=O)cc(-c3ccccc3)c2cc1Cl	–	8.2 µM (active)
COc1ccc(NC(=O)COC(=O)c2ccc(NS(=O)(=O)/C=C/c3ccccc3)cc2)cc1	-29.2% (inactive)	–
CN(C)c1nc(NN)nc(Nc2ccc(F)cc2)n1	-27% (inactive)	–
CS(=O)(=O)NC(=O)CCC/C=C\C[C@H]1C(=O)C[C@@H](O)[C@@H]1/C=C/[C@H](O)COc1ccccc1	-1.9% (inactive)	–
Clc1ccccc1CSc1nnc(-c2ccco2)c(-c2ccco2)n1	-20.7% (inactive)	–
CCOc1cc(C)c(Cl)cc1S(=O)(=O)n1nnc2ccccc21	0.99% (inactive)	–
Cc1ccc(Cn2c(C)nc3c(c2=O)c2nc4ccccc4nc2n3Cc2ccco2)cc1	–	23.1 µM (active)
CCCCN(C)c1ccc([N+](=O)[O-])cc1	-12.2% (inactive)	–
CC(=O)Nc1c2c(nn1-c1ccc(C)cc1C)CS(=O)C2 (configuration not stated)	-7.3% (inactive)	–
CC(Sc1ncnc2c1cnn2-c1ccccc1)C(=O)Nc1ccc(N2CCOCC2)cc1 (configuration not stated)	-1.88% (inactive)	–
CCCCC(=O)Nc1ccc2c(c1)OCCO2	-9.43% (inactive)	–
Cc1ccc(C)c(N2CCN(C(=O)CCCCn3c(=O)[nH]c4ccccc4c3=O)CC2)c1	–	20.6 µM (active)
COc1ccc(O)c(C=Nc2cc(C)on2)c1	0.215% (inactive)	–
C[N+](C)(C)CCCCCNCC12CC3CC(CC(C3)C1)C2	-2.06% (inactive)	–
CC(=O)c1cnc(SCC(=O)O)nc1C	-22.3% (inactive)	–

SMILES	activity change, negative = growth inhibition	Potency
CC1(C)C(=O)Nc2ccccc2N1C(=O)COC(=O)Cn1cnc2ccccc2c1=O	-10.5% (inactive)	–
Cc1cc(OCCCN2CCN(Cc3ccccc3)CC2)ccc1[N+](=O)[O-]	–	11.6 µM (active)
CCc1nn(CCCC(=O)NCc2ccccc2OC)c(=O)c2cc3occc3n12	-8.88% (inactive)	–
CN(C)C(=O)CCc1ccc2c3c([nH]c2c1)[C@]1(C)[C@@H](C(=O)N2CCOCC2)C[C@H](CC(=O)NCCc2ccccn2)C(=O)N1CC3	6.99% (inactive)	–
CN(c1ccccc1)S(=O)(=O)c1cccc(C(=O)NNC(=O)c2ccncc2)c1	-24.1% (inactive)	–
CC(Sc1nc(-c2ccccc2)cc(C(F)(F)F)n1)C(=O)Nc1ccc2c(c1)OCO2 (configuration not stated)	-17.8% (inactive)	–
CCCN(C(=O)CSc1nnc(N)s1)c1c(N)n(Cc2ccccc2)c(=O)[nH]c1=O	-9.5% (inactive)	–
CCCNC(=O)C1CCN(c2nc3ccc(C)cc3[nH]2)CC1	-6.49% (inactive)	–
CC1(Cc2cccc(C#N)c2)C(=O)Nc2ccc(-c3cccc(C(F)(F)F)c3)cc21 (configuration not stated)	–	20.6 µM (active)
CC(C)N1C(=O)c2ccccc2NC(=O)C1C(=O)NCc1cccs1 (configuration not stated)	9.26% (inactive)	–
CCOC(=O)CN(C(=O)CN1CCOCC1)c1ccc(Br)cc1	-10.1% (inactive)	–
O=S(=O)(c1ccccc1)c1nc(-c2ccccc2)oc1NCCCN1CCOCC1	-16.3% (inactive)	–
O=C(CC(n1cncn1)C(Cl)(Cl)Cl)c1ccc([N+](=O)[O-])cc1 (configuration not stated)	–	14.6 µM (active)
N/C(=N\OC(=O)Nc1ccccc1)c1ccno1	-3.56% (inactive)	–
CC1Cc2ccccc2N1S(=O)(=O)c1ccc(Cl)nc1 (configuration not stated)	-14.7% (inactive)	–
COc1ccccc1C(=O)OCC(=O)Nc1cccc(S(=O)(=O)NC2=NCCCCC2)c1	-28.2% (inactive)	–
O=C(COc1ccc2c(C(F)(F)F)cc(=O)oc2c1)Nc1ccc2c(c1)OCCO2	-5.56% (inactive)	–
Cc1nc2ccccc2c(=O)n1-c1ccc(NS(=O)(=O)c2ccc(F)cc2F)cc1	-14.2% (inactive)	–
N=c1ccn(CC(=O)NC(N)=O)c2ccccc12	-8.1% (inactive)	–
CC(C)N=C1CCCC1C(=S)SSC(=S)C1CCCC1=NC(C)C (configuration not stated)	–	0.164 µM (active)
CCC(C)NC(=O)C1CCCN(C(=O)NC2CCCCC2)C1 (configuration not stated)	0.165% (inactive)	–
CC(=O)Nc1ccc(NC(=O)C(C)OC(=O)C2CC(=O)N(CCc3ccccc3)C2)cc1 (configuration not stated)	-12.2% (inactive)	–

SMILES	activity change, negative = growth inhibition	Potency
COCCNC(=O)c1snc2ccc(Cl)cc12	-21.8% (inactive)	–
C=CCSc1ccc(S(=O)(=O)N2CCN(C)CC2)cn1	-4.94% (inactive)	–
CC(=O)Oc1ccc(OC(C)=O)c2c1C1C=CC2CC1	–	16.4 µM (active)
CCC(C)(C)c1ccc(Oc2ccc(NC(=O)COC(=O)C3=COCCO3)cc2)cc1	–	25.9 µM (active)
CC(=O)NCC(=O)N(Cc1ccco1)C1(C(=O)NC2CCCC2)CCCCC1	-4.34% (inactive)	–
COC(=O)c1ccc2nc(-c3ccc(Cl)cc3)c(Cc3cccc(F)c3)n2c1	–	23.1 µM (active)
COc1cccc(CNC(=O)CSc2c3c(nc4cc(Cl)ccc24)CCCC3)c1	–	14.6 µM (active)
COc1cccc(CNS(=O)(=O)c2csc(C(N)=O)c2)c1	1.51% (inactive)	–
O=C(c1ccc(F)cc1)c1cn(Cc2ccc(F)cc2)c2cc3c(cc2c1=O)OCCO3	-19.6% (inactive)	–
O=C(NC1CCCCC1)c1ccc(Cn2c(SCc3ccccc3)nc3cccnc32)cc1	-28.6% (inactive)	–
CN(C)C(CNC(=O)c1cccc(C#N)c1)c1ccco1 (configuration not stated)	-2.74% (inactive)	–
CCNS(=O)(=O)c1ccc(NC(=O)CSc2nc(-c3ccco3)cc(C(F)(F)F)n2)cc1	–	7.31 µM (active)
COc1cccc(C(=O)NNS(=O)(=O)c2ccc(F)cc2)c1	-10.6% (inactive)	–
Cc1nc2ccc(NC(=O)C3CCCCC3)cc2s1	-29.1% (inactive)	–
CCOC(=O)CNc1nc(Cl)nc(Nc2ccccc2)n1	3.63% (inactive)	–
COCCNC(=S)N(CCc1c(C)[nH]c2ccc(C)cc12)Cc1cccnc1	-10.3% (inactive)	–
COc1ccccc1CNC(=O)CCCn1c(=O)c2ccccc2n(CC(=O)Nc2ccc(C)cc2Cl)c1=O	-24.6% (inactive)	–
O=C(CSc1nnc(-c2ccncc2)o1)NCc1ccc(Cl)cc1	-3.3% (inactive)	–
COC(=O)c1ccccc1NC(=O)c1cc(-c2ccccc2O)no1	-23.2% (inactive)	–
COc1cc2c(cc1OC)C(=O)NCC(C)(C)O2	-7.76% (inactive)	–
CCCCc1nc(NCCN)c(C#N)c2c1CSC(C)(C)C2	–	20.6 µM (active)
Cc1cccc(N2CCN(C3=C(c4ccccc4)C(=O)c4ccccc43)CC2)c1C	–	11.6 µM (active)

SMILES	activity change, negative = growth inhibition	Potency
COc1ccc(C(C(=O)NC(C)(C)C)N(C(=O)Cn2nnc3ccccc32)c2ccc(C(C)=O)cc2)cc1O (configuration not stated)	-0.0142% (inactive)	–
O=C(NNc1c2ccccc2nc2ccccc12)c1cc2ccccc2cc1O	–	18.4 µM (active)
OCC1(CCOc2ccccc2)CCN(Cc2cn[nH]c2-c2ccccc2)CC1	2.32% (inactive)	–
CC(Oc1ccc(Cl)cc1)c1ccnn1S(C)(=O)=O (configuration not stated)	-19.6% (inactive)	–
Cc1cccc(NS(=O)(=O)c2ccc(C)c(C(=O)NCc3cccnc3)c2)c1	-12.3% (inactive)	–
Nc1ccc(C(=O)N2CCN(S(=O)(=O)c3ccc(Cl)cc3)CC2)cc1[N+](=O)[O-]	-55.2% (inactive)	–
O=C(O)CCC(=O)Nc1nc2ccc([N+](=O)[O-])cc2s1	4.77% (inactive)	–
COc1ccc(F)cc1S(=O)(=O)N1CCCCC1	-12.5% (inactive)	–
Cc1ccnc(NC(=O)CCCOc2ccccc2)c1	-0.626% (inactive)	–
Cc1ccc(S(=O)(=O)NNC(=O)Nc2cccc3ccccc23)cc1	-108% (inactive)	–
CC(=O)NNc1cc(=O)c2c(=O)n(C)c(=O)n(C)c2[nH]1	-2.48% (inactive)	–
CCc1nnc(NC(=O)/C=C/c2ccc(C)o2)s1	5.94% (inactive)	–
COc1ccc(-c2nc(N)sc2C2(O)C(=O)Nc3c(Br)cc(F)cc32)cc1OC (configuration not stated)	-1.91% (inactive)	–
CC1c2nc3ccccc3n2C(CC(=O)NCCCN2CCOCC2)C(=O)N1Cc1ccccc1 (configuration not stated)	-13.8% (inactive)	–
COc1ccc(CCNS(=O)(=O)c2ccc(C(=O)NCc3ccco3)cc2)cc1OC	-12.5% (inactive)	–
CC(=O)NC(CC(=O)Nc1nccs1)c1ccccc1 (configuration not stated)	-1.06% (inactive)	–
CCC(=O)N1CCCc2ccccc21	3.1% (inactive)	–
COc1cc(NC(=O)N2CCOCC2)cc(OC)c1	5.47% (inactive)	–
NC1=NOC(=O)C1C1CCCCC1 (configuration not stated)	–	18.4 µM (active)
